Composite z-score and z-score data for five compounds are collected here from PubChem BioAssay.

Calls of active or inactive are those of the source.

The nature of assay [1]: binders of probe aFSTL3 on microarray, primary screen, stem cell growth factor project, biochemical, small-molecule microarray, fluorescence 635/667 (AID 1064).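 Note: measures binding of the biotinylated anti-FSTL3 antibody to printed compounds.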 The settings on record: higher = more signal.
A short description of assay [2]: binders from COS7 lysate, DM2A8 probe, primary screen, torsin A project, cell lysate, small-molecule microarray, fluorescence 635/667 (AID 1065). To be noted: higher = more signal, COS7 lysate expressing mutant human TOR1A.
Assay [3] is described as follows: binders of probe aFGF2 on microarray, primary screen, stem cell growth factor project, biochemical, small-molecule microarray, fluorescence 635/667 (AID 1067).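 Note: measures binding of biotinylated aFGF2 protein to printed compounds on slides; z-score merges feature fluorescence and signal-to-noise across triplicate slides.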 To be noted: higher = more signal.
Assay [4] can be described thus: binders of probe aFGF10 on microarray, primary screen, stem cell growth factor project, biochemical, small-molecule microarray, fluorescence 635/667 (AID 1071).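 Note: score merges 667 nm spot intensity and signal to noise from triplicate slides.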 To be noted: higher = more signal.
Assay [5] addresses Neurogenic locus notch homolog protein 2 (Homo sapiens) (UniProt Q04721). In words: Notch2 binders on small-molecule microarrays, primary screen, biochemical, small-molecule microarray, 635 nm fluorescence, stem cell growth factors (AID 1073). To be noted: Notch2 binding, higher = more signal.
The target of assay [6] is Pro-neuregulin-1, membrane-bound isoform (Homo sapiens) (UniProt Q02297). In words: NRG1 binders on small-molecule microarrays, primary screen, psychiatric disease protein project, biochemical, small-molecule microarray, fluorescence 635/667 (AID 1075).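 Note: score combines 667 nm spot fluorescence with signal to noise.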 The settings on record: NRG1 binding, 635 nm fluorescence, higher = more signal.
Assay [7] concerns Neuregulin-1 EGF-like domain. Description: binders of neuregulin-1 EGF-like domain, primary screen, biochemical, small-molecule microarray, 635 nm fluorescence (AID 1081).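 Note: binding of the protein to compounds printed on small-molecule microarray slides.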 The settings on record: small-molecule microarray binding, higher = more signal.
Assay [8] can be described thus: FRG1 promoter luciferase signal modulators, primary screen, FRG1 inhibition for FSHD, cell-based, C2C12 myotubes, firefly/Renilla luciferase, luminescence (AID 1084). To be noted: higher = more signal, called active from +8 up or from −8 down.
A short description of assay [9]: binders of probe aFST on microarray, primary screen, stem cell growth factor project, biochemical, small-molecule microarray, fluorescence 635/667 (AID 1086).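 Note: score merges 667 nm fluorescence with signal-to-noise of each printed compound spot.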 The settings on record: higher = more signal.
A short description of assay [10]: binders of probe aHhip on microarray, primary screen, stem cell growth factor project, biochemical, small-molecule microarray, fluorescence 635/667 (AID 1087).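 Note: score merges spot fluorescence at 667nm with spot signal to noise ratio.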 To be noted: higher = more signal.
Assay [11] deals with PRMT1 (protein arginine N-methyltransferase 1). In words: PRMT1 binders on small-molecule microarrays, primary screen, biochemical, small-molecule microarray, 635 nm fluorescence (AID 1088).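 Note: binding of Prmt1 protein to compounds spotted on small-molecule microarray slides.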 The settings on record: small-molecule microarray binding, higher = more signal.
A short description of assay [12]: yeast growth modulation, basal conditions, primary screen, YJM789 clinical isolate, OD600, 24 h (AID 1089).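 Note: growth of clinical yeast isolate S. cerevisiae YJM 789 seeded 1000 cells per well; test concentration not given here.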 To be noted: S. cerevisiae YJM789 growth, higher = more signal, called active from +8 up or from −8 down.
A short description of assay [13]: fission yeast growth modulation, primary screen, strain 972, OD600, 24 h, no modulator (AID 1090).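 Note: basal condition with compound alone and no growth modifier present; test concentration not given here.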 The settings on record: S. pombe 972 growth, higher = more signal, called active from +8 up or from −8 down.
A short description of assay [14]: S. cerevisiae growth modulation with rapamycin, primary screen, strain BY4716, OD600, 96 h (AID 1091). Note: test concentration not given here. To be noted: higher = more signal, called active from +8 up or from −8 down.
The target in assay [15] is Torsin-1A-interacting protein 2 (Homo sapiens) (UniProt Q8NFQ8). In words: LULL1 binders on small-molecule microarray, primary screen, cell lysate, human LULL1 lysate, 635/667 nm fluorescence (AID 1092).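 Note: probe is lysate of COS7 cells overexpressing human LULL1; score merges per-feature 667 nm fluorescence with signal-to-noise.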 To be noted: hLULL1 lysate binding, 635 nm fluorescence, higher = more signal.
The nature of assay [16]: E. coli growth modulation, two-sided OD650, primary screen, E. coli filamentation project, strain DRC41, 24 h (AID 1093).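 Note: MC1000 strain lacking acrAB efflux and sulA so SOS filamentation is blocked; test concentration not given here.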 To be noted: OD650, 24 h, higher = more signal, called active from +8 up or from −8 down.
The nature of assay [17]: small-molecule microarray binders of probe aLefty2, primary screen, biochemical, biotinylated probe, 635/667 nm fluorescence (AID 1094).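 Note: score merges spot fluorescence near 667 nm with spot signal-to-noise ratio.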 To be noted: higher = more signal.
In assay [18] the test system is Noggin (protein binding on small-molecule microarray). In words: Noggin binders on small-molecule microarray, primary screen, biochemical, 635/667 nm fluorescence (AID 1095).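 Note: score merges 667 nm feature fluorescence with signal to noise over triplicate slides.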 The settings on record: 635 nm fluorescence, higher = more signal.
Assay [19] has as its target Neurogenic locus notch homolog protein 3 (Homo sapiens) (UniProt Q9UM47). In words: NOTCH3 binders on small-molecule microarray, primary screen, biochemical, 635/667 nm fluorescence (AID 1096). To be noted: NOTCH3 binding, 635 nm fluorescence, higher = more signal.
Assay [20] is described as follows: small-molecule microarray binders of probe aEGFR, primary screen, biochemical, biotinylated probe, 635/667 nm fluorescence (AID 1097).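 Note: probe is a biotinylated anti-EGFR antibody binding compounds printed on slides; score combines fluorescence near 667 nm and signal to noise of each spot.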 The settings on record: higher = more signal.

Sequence of Neurogenic locus notch homolog protein 3 (Homo sapiens) (Q9UM47 whole entry, looked up): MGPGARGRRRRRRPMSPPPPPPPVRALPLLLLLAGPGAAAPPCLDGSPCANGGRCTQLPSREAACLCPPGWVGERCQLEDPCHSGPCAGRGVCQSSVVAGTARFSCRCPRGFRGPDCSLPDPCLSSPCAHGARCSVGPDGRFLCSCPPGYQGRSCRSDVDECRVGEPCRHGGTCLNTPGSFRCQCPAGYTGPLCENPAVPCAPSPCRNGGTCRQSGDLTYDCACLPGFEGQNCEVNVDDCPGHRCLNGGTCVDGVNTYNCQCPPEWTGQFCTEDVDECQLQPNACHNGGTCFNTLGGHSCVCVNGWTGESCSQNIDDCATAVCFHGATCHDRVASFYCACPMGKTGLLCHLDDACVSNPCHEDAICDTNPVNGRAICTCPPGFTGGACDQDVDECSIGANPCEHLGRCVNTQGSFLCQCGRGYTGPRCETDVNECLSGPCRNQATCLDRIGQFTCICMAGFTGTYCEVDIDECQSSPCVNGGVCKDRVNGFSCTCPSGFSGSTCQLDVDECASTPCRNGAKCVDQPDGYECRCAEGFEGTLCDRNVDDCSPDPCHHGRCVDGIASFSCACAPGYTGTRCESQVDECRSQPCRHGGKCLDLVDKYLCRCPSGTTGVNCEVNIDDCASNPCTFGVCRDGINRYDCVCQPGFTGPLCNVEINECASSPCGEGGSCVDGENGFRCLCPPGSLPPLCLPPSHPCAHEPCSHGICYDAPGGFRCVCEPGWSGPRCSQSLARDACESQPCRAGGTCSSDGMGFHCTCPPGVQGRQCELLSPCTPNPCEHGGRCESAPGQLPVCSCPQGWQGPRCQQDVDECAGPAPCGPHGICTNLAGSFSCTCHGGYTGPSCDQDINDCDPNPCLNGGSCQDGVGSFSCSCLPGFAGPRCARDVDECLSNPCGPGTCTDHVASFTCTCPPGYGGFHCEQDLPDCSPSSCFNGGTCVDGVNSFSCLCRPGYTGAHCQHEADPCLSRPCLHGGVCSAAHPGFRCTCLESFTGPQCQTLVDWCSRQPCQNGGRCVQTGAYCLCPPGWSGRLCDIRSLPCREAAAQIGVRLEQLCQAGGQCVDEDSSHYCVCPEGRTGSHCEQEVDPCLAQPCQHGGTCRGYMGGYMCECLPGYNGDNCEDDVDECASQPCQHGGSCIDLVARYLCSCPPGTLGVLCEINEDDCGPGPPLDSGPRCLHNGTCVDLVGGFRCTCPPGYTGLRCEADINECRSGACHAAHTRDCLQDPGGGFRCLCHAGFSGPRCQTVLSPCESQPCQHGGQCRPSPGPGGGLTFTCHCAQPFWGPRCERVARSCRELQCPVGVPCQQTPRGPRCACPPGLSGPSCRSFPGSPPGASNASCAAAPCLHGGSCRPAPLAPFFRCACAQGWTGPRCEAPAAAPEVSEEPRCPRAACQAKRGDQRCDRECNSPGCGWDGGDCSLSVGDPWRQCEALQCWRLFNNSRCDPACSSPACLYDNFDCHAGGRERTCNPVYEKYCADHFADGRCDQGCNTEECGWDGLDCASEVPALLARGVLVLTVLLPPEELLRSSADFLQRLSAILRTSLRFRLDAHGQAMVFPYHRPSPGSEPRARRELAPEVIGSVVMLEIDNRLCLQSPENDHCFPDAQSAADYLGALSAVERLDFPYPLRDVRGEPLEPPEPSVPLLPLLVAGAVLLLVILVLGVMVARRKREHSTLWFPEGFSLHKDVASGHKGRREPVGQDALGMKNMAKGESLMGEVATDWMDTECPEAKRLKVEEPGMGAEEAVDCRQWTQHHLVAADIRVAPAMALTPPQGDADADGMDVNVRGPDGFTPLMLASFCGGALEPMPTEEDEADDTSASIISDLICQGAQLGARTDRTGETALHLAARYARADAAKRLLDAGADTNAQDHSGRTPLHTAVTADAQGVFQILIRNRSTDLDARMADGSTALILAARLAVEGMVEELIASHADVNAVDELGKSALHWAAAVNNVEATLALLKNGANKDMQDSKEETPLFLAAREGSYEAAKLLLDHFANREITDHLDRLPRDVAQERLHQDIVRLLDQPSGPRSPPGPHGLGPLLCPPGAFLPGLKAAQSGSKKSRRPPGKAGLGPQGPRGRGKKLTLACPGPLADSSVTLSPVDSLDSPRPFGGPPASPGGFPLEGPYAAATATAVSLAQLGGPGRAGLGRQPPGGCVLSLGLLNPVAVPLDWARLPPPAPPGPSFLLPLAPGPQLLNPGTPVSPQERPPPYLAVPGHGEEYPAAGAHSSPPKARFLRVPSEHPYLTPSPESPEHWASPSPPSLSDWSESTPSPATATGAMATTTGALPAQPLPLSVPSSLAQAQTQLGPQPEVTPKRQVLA
Sequence of Pro-neuregulin-1, membrane-bound isoform (Homo sapiens) (Q02297 whole entry, looked up, the tested form may be a part, canonical isoform): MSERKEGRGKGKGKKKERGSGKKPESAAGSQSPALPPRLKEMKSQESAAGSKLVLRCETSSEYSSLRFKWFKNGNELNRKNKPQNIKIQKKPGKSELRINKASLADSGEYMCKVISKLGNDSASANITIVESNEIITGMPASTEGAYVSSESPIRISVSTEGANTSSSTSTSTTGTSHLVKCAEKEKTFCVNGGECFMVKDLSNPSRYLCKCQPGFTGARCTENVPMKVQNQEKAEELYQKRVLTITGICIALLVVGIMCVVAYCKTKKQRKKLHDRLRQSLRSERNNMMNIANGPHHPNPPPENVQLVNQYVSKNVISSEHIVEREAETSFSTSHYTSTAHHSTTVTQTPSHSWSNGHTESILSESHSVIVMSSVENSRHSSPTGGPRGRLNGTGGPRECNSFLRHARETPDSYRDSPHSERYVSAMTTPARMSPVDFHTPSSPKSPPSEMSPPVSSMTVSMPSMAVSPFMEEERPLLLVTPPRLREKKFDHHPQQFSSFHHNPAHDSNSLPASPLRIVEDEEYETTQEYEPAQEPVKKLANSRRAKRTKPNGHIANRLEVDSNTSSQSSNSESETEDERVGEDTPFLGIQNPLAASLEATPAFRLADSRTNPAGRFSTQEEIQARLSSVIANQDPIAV
Sequence of Torsin-1A-interacting protein 2 (Homo sapiens) (Q8NFQ8 whole entry, looked up): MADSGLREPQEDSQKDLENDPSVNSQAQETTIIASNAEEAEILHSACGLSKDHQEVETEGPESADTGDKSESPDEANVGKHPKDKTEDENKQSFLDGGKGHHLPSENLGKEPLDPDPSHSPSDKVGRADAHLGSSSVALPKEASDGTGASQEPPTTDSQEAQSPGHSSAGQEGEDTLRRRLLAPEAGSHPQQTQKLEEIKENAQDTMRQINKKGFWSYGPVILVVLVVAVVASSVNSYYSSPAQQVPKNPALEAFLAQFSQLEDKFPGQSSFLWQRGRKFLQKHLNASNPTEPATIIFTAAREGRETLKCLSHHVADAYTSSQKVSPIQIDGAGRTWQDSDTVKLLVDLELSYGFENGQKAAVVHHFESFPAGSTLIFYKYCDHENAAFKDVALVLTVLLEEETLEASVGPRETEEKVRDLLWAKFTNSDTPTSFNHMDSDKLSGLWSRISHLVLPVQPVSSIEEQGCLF

For the compound `CC(=O)OC[C@H]1O[C@H](CCON=C(C)CCN2CCCc3nc(C)c(C)cc32)C=C[C@@H]1OC(C)=O`, the composite z-score in assay [1] is -0.293; in assay [2] it was 0.704; in [3], -0.0454; in assay [4] it was 0.72; in [5], 1.19; in assay [6], 0.237. Moreover, the composite z-score came to 1.1 in assay [7]; 0.522 in [9]; 0.0722 in [10]; 1.54 in [11]; 1.31 in assay [15]; 0.118 in assay [17]. Besides, the composite z-score in assay [18] amounted to 0.754; in assay [19], 1.04; in assay [20], 0.577. In addition, the z-score in assay [8] is 0.523 (inactive); in [12], 0.569 (inactive); in [13], 0.339 (inactive); in [14], 0.61 (inactive); in assay [16], 1.08 (inactive).

With `O=C1C[C@H](c2ccccc2)[C@H](c2ccc(Br)cc2)O1`, the composite z-score in [1] was -0.295; in assay [2] it was 0.246; in [3], -0.0761; in assay [4], 0.289; in assay [5], 0.0429; in assay [6] it was -0.482. The composite z-score in assay [7] was -0.293; in assay [9], 0.133; in assay [10] it was -0.0994; in [11], -0.146; in assay [15] it was -0.247; in [17], -0.224. For the same compound, the composite z-score in assay [18] is 0.401; in [19], -0.489; in assay [20] it was -0.17. Also, the z-score in [8] is -0.78 (inactive); in [12] it was -3.83 (inactive); in [13] it was -11.8 (active); in assay [14], -1.84 (inactive); in [16], 0.421 (inactive).

As for `CC(C)=NOC(C)CN1CCCc2nc(C)c(C)cc21` (stereo not given), the composite z-score is -0.39 in assay [1]; -0.184 in assay [2]; -0.0408 in assay [3]; 0.897 in assay [4]; 0.652 in assay [5]; 0.702 in [6]. The composite z-score in assay [7] was 0.61; in assay [9] it was 0.17; in [10], -0.201; in [11], 1.58; in [15] it was 1.31; in [17], 0.406. The composite z-score in assay [18] was 0.674; in assay [19] it was 1.07; in assay [20] it was 0.0287. Besides, the z-score in assay [8] was 0.833 (inactive); in assay [12], 0.777 (inactive); in assay [13] it was 0.516 (inactive); in assay [14] it was 0.347 (inactive); in assay [16], -0.196 (inactive).

Consider `CC(CCN1CCCc2nc(C)c(C)cc21)=NO[C@H](C)c1cn([C@@H]2COC[C@H]2O)nn1`, for which the composite z-score in assay [1] was -0.396; in assay [2], 1.37; in assay [3] it was -0.0788; in [4], 0.359; in assay [5], 0.6; in [6], 0.0261. Besides, the composite z-score was 1.17 in assay [7]; 0.3 in assay [9]; -0.195 in [10]; 1.16 in assay [11]; 0.788 in assay [15]; 0.13 in [17]. In addition, the composite z-score in assay [18] came out at 0.566; in [19], 0.676; in [20], 0.187. Further, the z-score is 0.59 (inactive) in assay [8]; 1.17 (inactive) in assay [12]; 1.12 (inactive) in assay [13]; 0.468 (inactive) in [14]; 1.24 (inactive) in assay [16].

Turning to `CC(C)=CCCC(C)=CCON=C1C[C@@H](O)[C@@H](O)[C@@H]2[C@@H]3C(=O)N(c4cccc(Oc5ccccc5)c4)C(=O)[C@@H]3CC[C@H]12`, the composite z-score in assay [1] is -0.304; in [2], -0.0323; in [3], -0.0296; in assay [4] it was 0.0259; in [5] it was 0.206; in assay [6], 0.691. Also, the composite z-score was 0.877 in [7]; 0.305 in assay [9]; 0.06 in [10]; 1.04 in [11]; 1.12 in [15]; -0.138 in assay [17]. Further, the composite z-score in assay [18] was 0.485; in [19], 0.782; in assay [20], 0.0209. The z-score was 0.122 (inactive) in assay [8]; 0.788 (inactive) in [12]; -0.0823 (inactive) in assay [13]; -0.407 (inactive) in assay [14]; 0.204 (inactive) in assay [16].
